# Experimental data: PubChem BioAssay
# Activity calls are given as the source filed them. Unless noted, how the calls were made is not given here.
# Tests used:
# [1] = tested on: Wnt5a (protein binding on small-molecule microarray); test: Wnt5a binders on small-molecule microarray, primary screen, biophysical, 635/667 nm fluorescence (AID 1142); conditions: 635 nm fluorescence, higher = more signal;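 further: fluorescence read at 667 nm with signal to noise per printed feature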
# [2] = cell viability in Huh7 cells, primary screen, cytotoxicity control for HCV replication inhibitor project, CellTiter-Glo luminescence, basal, 48 h (AID 1143); conditions: Huh7 HCV replicon, higher = more signal, called active from +8 up or from −8 down;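 further: Huh7 hepatoma cells carrying a hepatitis C replication reporter with no stimulus; test concentration not given here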
# [3] = P. aeruginosa biofilm formation inhibitors, primary screen, PAO1 strain, BacTiter-Glo luminescence, LB-PBS (AID 1144); conditions: 12 h, higher = more signal
# [4] = CREB reporter modulators without forskolin, primary screen, cell-based, PC12, CRE-LacZ reporter, unstimulated (AID 1145); conditions: no forskolin, luminescence, 4.5 h, higher = more signal, called active from +8 up or from −8 down
# [5] = CREB reporter modulators under forskolin, primary screen, cell-based, PC12, CRE-LacZ reporter, forskolin-stimulated (AID 1146); conditions: luminescence, 4.5 h, higher = more signal, called active from +8 up or from −8 down;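 further: PC12 cells with 6xCRE LacZ reporter stimulated by forskolin 10 µM; beta-galactosidase reporter signal reflecting CREB driven transcription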
# [6] = biological target: Streptavidin (Streptomyces avidinii) (UniProt P22629); test: streptavidin binders on small-molecule microarray, primary screen, artefact control for SMM compound annotation, biophysical, 635/667 nm fluorescence (AID 1147); conditions: streptavidin binding, higher = more signal;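 further: signal reflects streptavidin binding to arrayed compounds as a control protein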
# [7] = small-molecule binders of probe aInhba, primary screen, biochemical, small-molecule microarray, 635/667 nm fluorescence (AID 1148); conditions: higher = more signal;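 further: score merges 667nm spot fluorescence with signal-to-noise for antibody binding to printed compounds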
# [8] = biological target: Torsin-1A (Homo sapiens) (UniProt O14656); test: torsin A binders from cell lysate, primary screen, small-molecule microarray, wild-type, 635/667 nm (AID 1149); conditions: COS7 hTOR1A-WT lysate, 635 nm fluorescence, higher = more signal
# [9] = biological target: Torsin-1A (Homo sapiens) (UniProt O14656); test: small-molecule binders of mutant TOR1A in lysate, primary screen, cell lysate, small-molecule microarray, COS7 lysate, 635/667 nm fluorescence (AID 1150); conditions: COS7 hTOR1A mutant lysate, 635 nm fluorescence, higher = more signal;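 further: score pools 667 nm emission and signal to noise measuring lysate protein binding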
# [10] = tested on: Sonic hedgehog protein (Shh); test: small-molecule binders of Shh protein, primary screen, biochemical, small-molecule microarray, 635/667 nm fluorescence (AID 1151); conditions: small-molecule microarray binding, 635 nm fluorescence; higher = more signal;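 further: Shh protein binding to compounds spotted on small-molecule microarray slides; score combines spot fluorescence intensity with signal-to-noise across triplicate slides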
# Chain of Torsin-1A (Homo sapiens) (O14656 whole entry, looked up): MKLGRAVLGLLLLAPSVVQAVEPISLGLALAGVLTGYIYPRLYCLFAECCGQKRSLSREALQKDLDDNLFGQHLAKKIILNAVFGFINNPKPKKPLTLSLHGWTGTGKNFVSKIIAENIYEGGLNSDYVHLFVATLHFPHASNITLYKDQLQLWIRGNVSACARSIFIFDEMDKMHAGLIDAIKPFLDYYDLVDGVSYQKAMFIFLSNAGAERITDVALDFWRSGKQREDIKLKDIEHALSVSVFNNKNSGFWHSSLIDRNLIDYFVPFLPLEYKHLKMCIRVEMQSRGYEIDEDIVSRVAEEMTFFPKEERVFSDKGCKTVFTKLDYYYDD
# Chain of Streptavidin (Streptomyces avidinii) (P22629 whole entry, looked up): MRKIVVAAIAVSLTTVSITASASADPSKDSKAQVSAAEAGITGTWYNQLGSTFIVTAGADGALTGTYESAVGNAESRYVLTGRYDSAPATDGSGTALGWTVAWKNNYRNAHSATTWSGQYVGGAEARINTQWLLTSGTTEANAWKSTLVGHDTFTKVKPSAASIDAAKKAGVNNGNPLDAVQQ
SMILES,composite z-score [1],z-score [2],z-score [3],z-score [4],z-score [5],composite z-score [6],composite z-score [7],composite z-score [8],composite z-score [9],composite z-score [10]
CC(C)CNC(=O)[C@@H]1c2ccccc2C(=O)N(Cc2cc(C(F)(F)F)cc(C(F)(F)F)c2)[C@H]1c1ccc(CO)cc1,-0.0674,-1.51 (inactive),0.788 (inactive),-0.0512 (inactive),-1.2 (inactive),-0.674,0.212,-0.395,-0.537,-0.22
O=C1O[C@H](c2ccccc2)[C@H](c2ccccc2)N2[C@H]1[C@@H](C(=O)NC[C@H](O)c1ccccc1)[C@]1(C(=O)Nc3ccc(C#CCCO)cc31)[C@H]2c1ccc(O)cc1,-0.11,-4.32 (inactive),-1.16 (inactive),-0.329 (inactive),0.0393 (inactive),-1.11,0.295,-0.596,-1.36,-0.606
CCOC(=O)C1=C[C@@H](C(C)C)N(S(=O)(=O)c2ccc(C)cc2)[C@H]1c1ccc(C(C)C)cc1,0.336,-3.48 (inactive),-0.228 (inactive),-0.676 (inactive),0.359 (inactive),1.58,-0.121,1.05,0.644,0.31
O=C(NCc1ccccc1)[C@]1(CCS(=O)(=O)c2ccccc2)N=C(c2ccc(OCCCO)cc2)O[C@@H]1c1ccccc1,0.721,-2.63 (inactive),-0.422 (inactive),-1.04 (inactive),0.0925 (inactive),0.959,0.111,0.129,0.585,0.16
C=CC[C@]1(C(=O)N2CCOCC2)N=C(c2ccc(OCCCO)cc2)O[C@H]1c1ccccc1,0.514,-2.02 (inactive),-0.248 (inactive),1.34 (inactive),-0.302 (inactive),0.954,0.0561,-0.267,0.96,-0.509
CS(=O)(=O)CCOC(=O)C1=CC(c2ccc(CO)cc2)=CC(C2CC2)N(Cc2cc3c(cc2Br)OCO3)C=C1C(=O)OCCS(C)(=O)=O (stereo not given),0.377,-3.38 (inactive),-0.992 (inactive),5.81 (inactive),-2.41 (inactive),1.54,-0.0645,0.0194,1.45,0.595
Cc1ccc(S[C@]2(C(=O)NCc3ccccc3)CC(=O)N(Cc3ccccc3)[C@@H]2c2ccc(CO)cc2)cc1,-0.202,-0.618 (inactive),0.395 (inactive),-0.735 (inactive),-0.26 (inactive),-0.926,-0.0719,-0.499,0.248,-0.242
CCCC[C@@H]1C[C@H]1[C@@H](NC(=O)c1ccc(-c2ccccc2)cc1)c1ccc(-c2ccccc2)cc1,0.198,-2.94 (inactive),0.0911 (inactive),0.394 (inactive),1.7 (inactive),0.305,0.0111,0.0287,-0.0963,2.02
CCOC(=O)C1=CC[C@@H](c2ccccc2Cl)N(S(=O)(=O)c2ccc(C)cc2)C1,0.149,-5.35 (inactive),-0.602 (inactive),0.173 (inactive),-0.0077 (inactive),0.884,0.0569,0.623,0.738,-0.53
COc1ccc([Si](C)(C)[C@H]2[C@H](CCn3cc(CCO)nn3)O[C@@]3(C(=O)N(Cc4ccc(N5CCOC5=O)cc4)c4ccccc43)[C@@H]2C)cc1,-0.0483,-4.12 (inactive),9e-05 (inactive),0.469 (inactive),-2.21 (inactive),-0.0903,-0.0044,0.676,0.806,1.59
CCOC(=O)C1=C[C@@H](CC)N(S(=O)(=O)c2ccc(C)cc2)[C@H]1c1ccccc1,0.214,-3.47 (inactive),-0.0903 (inactive),0.22 (inactive),-0.55 (inactive),1.09,0.226,0.391,0.637,0.0552
CC(C)NC(=O)[C@@]1(Cc2ccccc2I)c2ccccc2C(=O)N(Cc2ccccc2)[C@H]1c1ccc(CO)cc1,0.107,-2.05 (inactive),-0.549 (inactive),-0.231 (inactive),0.0359 (inactive),0.0632,0.817,0.484,-0.181,1.39
Cc1cc(C)c(C(O)C2C=CC3C(=O)N(c4ccccc4)C(=O)C3N2Nc2ccc(C#N)cc2)c(C)c1 (stereo not given),0.461,0.287 (inactive),-1.36 (inactive),0.246 (inactive),1.19 (inactive),2,0.427,0.221,1.51,-0.438
CC(C)C(=C=CC[C@H](O)c1ccccc1OCCO)C[C@H](O)c1ccccn1,0.257,-0.667 (inactive),-0.0531 (inactive),4.99 (inactive),0.0622 (inactive),-0.199,-0.0205,0.635,1.59,1.63
COCCCNC(=O)[C@@]1(c2ccc([N+](=O)[O-])cc2)CC(=O)N(CC23CC4CC(CC(C4)C2)C3)[C@@H]1c1ccc(CO)cc1,0.459,-4.39 (inactive),-1.51 (inactive),-0.179 (inactive),-0.284 (inactive),0.0765,-0.0018,1.02,0.894,2.13
N#Cc1ccc(NN2C(C(O)c3ccc([N+](=O)[O-])cc3)C=CC3C(=O)N(c4ccccc4)C(=O)C32)cc1 (stereo not given),0.72,0.845 (inactive),-0.245 (inactive),-0.525 (inactive),0.516 (inactive),0.323,0.137,-0.169,0.303,-0.261
CCC(CC)C(O)C1C=CC2C(=O)N(c3ccccc3)C(=O)C2N1Nc1ccc(C#N)cc1 (stereo not given),0.658,0.625 (inactive),-0.939 (inactive),1.01 (inactive),0.435 (inactive),1.24,0.75,0.223,0.775,-0.41
CC(C)N1CC=CC23O[C@@H]4C=CCOC(=O)[C@@H]4[C@H]2C(=O)N(CCO)[C@@H]3C1=O (stereo not given in full),-0.967,0.273 (inactive),-0.289 (inactive),-1.3 (inactive),-0.67 (inactive),-1.05,-0.302,-2.5,-1.48,0.643
CCCCC=C[C@@H](NC(=O)c1ccc(C(=O)OC)cc1)c1ccccc1,0.301,-2.79 (inactive),0.806 (inactive),-0.185 (inactive),1.11 (inactive),0.994,0.143,-0.225,0.241,0.185
CC(=CC1CCCCC1)[C@@H](NC(=O)c1ccc(C(F)(F)F)cc1)c1ccc(-c2ccccc2)cc1,-0.239,-0.992 (inactive),-0.019 (inactive),0.587 (inactive),0.618 (inactive),1.03,0.105,-0.514,-0.336,-0.129
COc1ccc(CCNC(=O)[C@@]2(c3ccc([N+](=O)[O-])cc3)CC(=O)N(CC34CC5CC(CC(C5)C3)C4)[C@@H]2c2ccc(CO)cc2)cc1,0.145,-5.75 (inactive),-1.36 (inactive),-0.062 (inactive),0.164 (inactive),0.531,0.327,0.246,0.388,0.948
CO[C@H]1O[C@H](CO)[C@@H](OC(=O)Nc2ccc(Oc3ccccc3)cc2)[C@H](OC(=O)Nc2ccccc2)[C@H]1OC(=O)Nc1ccccc1,1.07,-5.1 (inactive),-2.24 (inactive),0.512 (inactive),-1.64 (inactive),0.693,0.167,0.546,0.76,1.86
CC1CC/C=C\[C@H]2OC34C=CCN(Cc5ccccc5)C(=O)[C@H]3N(CCCCCO)C(=O)[C@@H]4C2C(=O)O1 (stereo not given in full),0.008,0.398 (inactive),1.96 (inactive),1 (inactive),0.424 (inactive),-0.966,-0.242,-1.17,-1.4,-0.829
O=C1N(CCS(=O)(=O)c2ccccc2)Cc2ccccc2C[C@]12N=C(c1ccc(OCCCO)cc1)O[C@@H]2c1ccccc1,0.775,-3.53 (inactive),0.81 (inactive),0.0686 (inactive),-1.48 (inactive),0.196,0.537,0.916,1.02,1.51
C=CC[C@@]1(C(=O)O)N=C(c2ccc(OCCCO)cc2)O[C@@H]1c1ccccc1N=[N+]=[N-],0.0886,-1.41 (inactive),0.651 (inactive),0.367 (inactive),-0.432 (inactive),1.11,0.0697,-0.115,0.251,-0.203
COc1ccc([Si](C)(C)[C@@H]2[C@@H](CCn3cc([C@H](O)c4ccccc4)nn3)O[C@]3(C(=O)N(Cc4cccc(N5CCOC5=O)c4)c4ccccc43)[C@H]2C)cc1,-0.105,-1.08 (inactive),-1.69 (inactive),0.134 (inactive),-1.36 (inactive),-0.469,-0.292,-0.568,-0.668,-0.98
COc1ccc([Si](C)(C)[C@H]2[C@H](CCn3cc([C@H](O)c4ccccc4)nn3)O[C@@]3(C(=O)N(Cc4cccc(N5CCC5=O)c4)c4ccccc43)[C@@H]2C)cc1,0.42,-1.67 (inactive),0.115 (inactive),2.55 (inactive),-0.157 (inactive),0.552,-0.045,0.358,0.0772,1.9
O=C1O[C@H](c2ccccc2)[C@H](c2ccccc2)N2[C@H]1[C@@H](C(=O)Nc1nc3ccccc3s1)[C@]1(C(=O)Nc3ccccc31)[C@H]2c1ccc(O)cc1,0.0365,-1.69 (inactive),-0.363 (inactive),0.478 (inactive),0.757 (inactive),1.2,-0.0736,-0.0245,0.414,1.51
